According to ChEMBL document CHEMBL3433997, “St. Jude Leishmania screening dataset” (2016):

How the values were obtained:
Format in all cases: functional
[1] = target: Solute carrier family 2, facilitated glucose transporter member 1 (Homo sapiens) (UniProt P11166); test: ST_JUDE_LEISH: Cytotoxicity at 2uM final concentration against transgenic Leishmania Mexicana promastigotes LmGLUT1 that are glucose transport deficient and complemented with the human glucose transporter GLUT1. Activity is measured by DNA content using SYBR green in vitro
[2] = target: Hexose transporter 1 (Plasmodium falciparum) (UniProt O97467); test: ST_JUDE_LEISH: Cytotoxicity at 2uM final concentration against transgenic Leishmania Mexicana promastigotes LmPfHT that are glucose transport deficient and complemented with the Plasmodium falciparum hexose transporter. Activity is measured by DNA content using SYBR green in vitro
[3] = target: Glucose transporter (Leishmania mexicana) (UniProt O61059); test: ST_JUDE_LEISH: Cytotoxicity at 2uM final concentration against transgenic Leishmania Mexicana promastigotes LmGT2 that are glucose transport deficient and complemented with the L. Mexicana glucose transporter 2. Activity is measured by DNA content using SYBR green in vitro

Solute carrier family 2, facilitated glucose transporter member 1 (Homo sapiens), sequence (P11166 whole entry): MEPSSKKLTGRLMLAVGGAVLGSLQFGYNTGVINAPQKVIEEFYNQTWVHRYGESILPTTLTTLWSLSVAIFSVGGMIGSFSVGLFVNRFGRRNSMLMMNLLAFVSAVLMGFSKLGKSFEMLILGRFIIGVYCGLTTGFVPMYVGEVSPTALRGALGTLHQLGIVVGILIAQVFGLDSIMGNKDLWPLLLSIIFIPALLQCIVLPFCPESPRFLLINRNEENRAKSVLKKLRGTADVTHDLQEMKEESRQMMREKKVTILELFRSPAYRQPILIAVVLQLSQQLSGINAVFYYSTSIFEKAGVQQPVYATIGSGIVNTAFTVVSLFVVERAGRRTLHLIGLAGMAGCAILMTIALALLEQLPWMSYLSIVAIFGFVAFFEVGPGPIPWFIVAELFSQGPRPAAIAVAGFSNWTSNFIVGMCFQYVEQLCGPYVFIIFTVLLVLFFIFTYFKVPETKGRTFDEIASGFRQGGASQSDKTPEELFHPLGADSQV

| Structure (SMILES) | inhibition [1] [%] | inhibition [2] [%] | inhibition [3] [%] |
| --- | --- | --- | --- |
| O=C(NC1CCN(Cc2cccc(C(F)(F)F)c2)CC1)c1ccc(-c2cccc(Cl)c2)s1 | 3.3 | 2.49 | 5.19 |
| Nc1nc(N)c2c(Oc3cccnc3)cccc2n1 | 0.1 | -1.61 | -0.57 |
| COc1ccc(Br)cc1/C=C/C(=O)Nc1ccc(C2CCN(C)CC2)cc1 | 3.58 | 3.16 | 4.19 |
| COc1ccc(C=NNc2nc(O)cc(-c3ccccc3)n2)cc1OC | 1.33 | -1.28 | -1.28 |
| CC(C)(CN1CCCC1)CN(Cc1ccc(-c2ccc(C(F)(F)F)cc2)cc1)C(=O)Cn1c(CCc2cccc(F)c2F)nc(=O)c2ccccc21 | 10.3 | 8.05 | 8.96 |
| O=C(NCCN1CCC(NC(=O)c2ccc(-c3ccccn3)s2)CC1)c1ccc(Cl)c(Cl)c1 | 3.53 | 4.02 | 4.43 |
| Cc1cc(C)c2nc(N3CCC(C(=O)NCCCN4CCC(N5CCCCC5)CC4)CC3)sc2c1 | 1.45 | 2.91 | 0.65 |
| CC(=O)N1c2ccccc2C(C)=CC1(C)C | -0.17 | -0.45 | -1.02 |
| COc1ccc2nc(C)cc(Nc3ccc(N4CCN(C)CC4)cc3)c2c1 | 0.93 | 2.03 | 0.99 |
| CC(C)CC(=O)N1CCNC[C@@H]1C(=O)NCCSCc1c(F)cccc1Cl | 3.36 | 5.07 | 4.3 |
| Fc1ccc2[nH]c(-c3cccc(-c4ccc(CNCCc5ccncc5)cc4)c3)nc2c1 | 13.9 | 12.6 | 11.4 |
| O=C(/C=C/c1c(Cl)cccc1Cl)NC1CCC(CN2CCC(Cc3cc4ccccc4[nH]3)CC2)CC1 (centres undefined) | 4.15 | 10.2 | 2.31 |
| CC(C)CN1CCN(c2nc(C#N)c3c(c2C(=S)NC2CCCCC2)CC(C)(C)OC3)CC1 | 0.49 | -1.31 | -1.75 |
| COc1ccc(-c2ccc(NC(=O)c3ccc(C#N)cc3)cc2)cc1CN(C)CCO | 2.76 | 0.56 | 1.59 |
| Cc1ccc(C(CC(=O)Nc2nccs2)c2ccc(OC(C)C)cc2)cc1 (centres undefined) | -1.83 | 0.63 | -1.31 |
| CC(C)c1cc(N)c2cc(NC(=O)COCC(=O)Nc3ccc4nc(C(C)C)cc(N)c4c3)ccc2n1 | 5.18 | 5.67 | 5.02 |
| CCc1cccc(OCC2CCCN(c3ccc(C(=O)NC4CC4)cn3)C2)c1 (centres undefined) | 4.71 | 3.55 | 3.3 |

| Structure (SMILES) | inhibition [1] [%] | inhibition [2] [%] | inhibition [3] [%] |
| --- | --- | --- | --- |
| Cc1c(Cn2ncc(N3CC(C)NC(C)C3)c(Cl)c2=O)cccc1NC(=O)Nc1ccc(-c2ccccc2)cc1 (centres undefined) | 4.08 | 3.21 | 5.17 |
| O=C(Nc1ccc2c(c1)OCCO2)c1cc(-c2cccnc2)nc2ccc(Cl)cc12 | 3.75 | 1.71 | 0.65 |
| Cc1c(C(=O)Nc2cc(Sc3ccc(F)cc3)cc([N+](=O)[O-])c2)sc2ncn(Cc3cccc(F)c3)c(=O)c12 | 3.77 | -2.45 | 7.11 |
| COc1ccc(N2CCN(c3nc(N)c4cc(OC)c(OC)cc4n3)CC2C)cc1 (centres undefined) | 0.19 | 1.45 | -0.49 |
| Cc1cc(F)ccc1Nc1nc(N(C)c2ccccc2)c2cccc(O)c2n1 | 12.3 | 9.06 | 1.82 |
| COc1cc(Nc2nccn3c(-c4ccsc4)cnc23)cc(OC)c1OC | 7.63 | 5.81 | 4.31 |
| Cc1c(Cl)ccc2sc(N3CCN(C(=O)c4ccc([N+](=O)[O-])o4)CC3)nc12 | 71.9 | 57.6 | 30 |
| COc1c(C)cc(I)cc1CNCCCNc1cc(=O)c2ccccc2[nH]1 | 0.43 | -0.66 | -0.84 |
| COc1ccc(-c2nc(NC(=O)CS(=O)(=O)c3ccc(C)cc3)sc2C)cc1 | 8.39 | 6.4 | 0.17 |
| CN(C)c1ccc(CN2CCC(CNC(=O)c3cc(-c4ccccc4Cl)cs3)C2)cc1 (centres undefined) | 0.57 | -3.68 | 0.7 |
| COc1ccc(S(=O)(=O)N2CCC3(CC2)OCC(=O)NC3c2ccc(Cl)c(Cl)c2)cc1 (centres undefined) | 2.93 | 1.47 | 0.92 |
| CCOc1ccc(Cc2c(C)nc3nc(N)nc(N)c3c2C)cc1 | 29.1 | 41.5 | 26 |
| O=C(Nc1ccc(-c2nc3ccccc3[nH]2)cc1)c1ccc(N2CCCC2)c([N+](=O)[O-])c1 | 0.71 | 2.01 | 1.2 |
| Cc1ccc(Nc2ccnc(Nc3ccc4c(c3)CS(=O)(=O)C4)n2)cc1O | 2.49 | 3.19 | 4.14 |
| CN1CCCC1CCNc1ncc2c(-c3ccc(NC(=O)Nc4cc(C(F)(F)F)ccc4F)cc3)nn(C)c2n1 (centres undefined) | 3.33 | 1.92 | 3.95 |
| CC(Cc1ccc(C(=O)OC(c2ccccc2)c2ccccc2)cc1)NCC(O)c1ccccc1 (centres undefined) | 0.9 | 0.98 | -0.61 |
